This passage reports inhibition results from PubChem BioAssay AID1779 (Sanford-Burnham Center for Chemical Genomics, 2009).

Among all 290,000 compounds or so, about 160 (0.055%) were called active. Rule as the data show it: active = inhibition above about 50%; inactive = the rest. The list comes from a sample in which actives are over-represented; it also holds similar structures and randomly drawn compounds.

For this experiment, the target named is Tyrosine-protein phosphatase non-receptor type 22 (Homo sapiens) (UniProt Q9Y2R2). The experiment in a line: PTPN22 lymphoid phosphatase activity blockers – biochemical, fluorescence intensity, uHTS (AID 1779).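 Also: plate controls were vehicle with enzyme for no effect and no enzyme for full effect.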 To be noted: recombinant LYP phosphatase, at 11.5 µM, hits give high values.
Tyrosine-protein phosphatase non-receptor type 22 (Homo sapiens), sequence (Q9Y2R2 whole entry, looked up): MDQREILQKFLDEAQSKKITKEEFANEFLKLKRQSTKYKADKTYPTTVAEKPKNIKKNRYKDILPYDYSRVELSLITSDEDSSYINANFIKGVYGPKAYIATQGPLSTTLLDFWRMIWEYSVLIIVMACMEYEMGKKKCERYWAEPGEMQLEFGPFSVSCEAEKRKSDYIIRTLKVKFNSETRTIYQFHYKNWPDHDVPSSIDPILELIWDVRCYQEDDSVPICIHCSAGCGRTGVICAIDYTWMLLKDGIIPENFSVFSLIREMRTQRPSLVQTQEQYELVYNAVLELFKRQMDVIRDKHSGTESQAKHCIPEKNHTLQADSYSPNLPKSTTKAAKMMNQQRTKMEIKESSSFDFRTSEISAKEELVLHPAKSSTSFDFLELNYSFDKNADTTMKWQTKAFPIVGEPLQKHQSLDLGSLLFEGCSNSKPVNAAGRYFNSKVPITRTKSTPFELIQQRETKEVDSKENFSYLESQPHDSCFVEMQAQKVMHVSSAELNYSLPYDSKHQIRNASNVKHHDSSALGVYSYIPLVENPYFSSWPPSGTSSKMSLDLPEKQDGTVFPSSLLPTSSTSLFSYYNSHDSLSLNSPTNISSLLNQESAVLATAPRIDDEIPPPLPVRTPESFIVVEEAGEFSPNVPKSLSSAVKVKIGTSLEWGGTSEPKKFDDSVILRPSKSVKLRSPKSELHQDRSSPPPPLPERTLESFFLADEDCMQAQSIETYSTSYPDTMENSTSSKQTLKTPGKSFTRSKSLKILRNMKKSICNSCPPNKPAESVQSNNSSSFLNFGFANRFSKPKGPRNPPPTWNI
With `COc1ccc(-n2c(-c3ccccc3)nc3ccccc3c2=O)cc1`, the inhibition is -9.9% (inactive).

Turning to `O=P(Nc1ccccc1)(Nc1ccccc1)Oc1ccc(Cl)cc1`, the inhibition is -4% (inactive).

As for `CCN1CCN(c2ccc([N+](=O)[O-])cc2C=C2C(=O)NC(=O)NC2=O)CC1`, the inhibition is -8.1% (inactive).

As to `CCCc1nc2ccccc2c(=O)n1-c1ccc(OC)cc1`, the inhibition was 2.2% (inactive).

On to `Cc1cc(OC(=O)c2cccs2)c2c3c(c(=O)oc2c1)CCCC3`, for which the inhibition was 2.4% (inactive).

For the compound `CN1CC(C(=O)c2ccc(F)cc2)C(c2ccc(F)cc2)C1` (stereo not given), the inhibition was -5.4% (inactive).

Regarding `O=c1c2ccccc2nc(-c2cccs2)n1-c1ccccc1`, the inhibition was -10.4% (inactive).

As to `CN(C)CC1CSCCC1(O)c1ccc(C(F)(F)F)cc1` (stereo not given), the inhibition is -5.6% (inactive).

For the compound `CCOP(=O)(/C=C(\Cl)c1ccccc1)C(O)c1ccc(F)cc1` (stereo not given), the inhibition is -5.3% (inactive).

For the compound `CCOC(=O)C(O)(c1ccc(NC(=O)Oc2ccccc2)cc1)C(F)(F)F` (stereo not given), the inhibition is -3.1% (inactive).

On to `C=CCN1C(=O)NC(=O)C(Cc2ccc(OC)c(OC)c2)C1=O` (stereo not given), for which the inhibition is 3.4% (inactive).

Take `c1ccc2c(CN3CCOCC3)c[nH]c2c1`: the inhibition was -8.9% (inactive).

Turning to `Cc1ccc(-c2nc3ccccc3c(=O)n2-c2ncccc2C)cc1`, the inhibition was -0.2% (inactive).

Regarding `CCN(CC)C(=O)c1ccc2c(c1)C1C(Cl)C(Sc3ccccc3[N+](=O)[O-])CC1C(C(=O)O)N2` (stereo not given), the inhibition is 6.1% (inactive).

Regarding `COc1ccccc1N1CCN(CCc2ccccc2)CC1`, the inhibition was -7.3% (inactive).

As to `CCn1nc(/C=C/c2ccccc2)nc2c(=O)n(C)c(=O)nc1-2`, the inhibition was 79.3% (active).

Take `C=CCC1C(=O)NC(=S)NC1=O`: the inhibition was 4.3% (inactive).

Take `CCn1nc(-c2cccs2)nc2c(=O)n(C)c(=O)nc1-2`: the inhibition was 52.8% (active).

On to `Cn1ncnc2c(=O)n(C)c(=O)nc1-2`, for which the inhibition was 71.9% (active).

For the compound `Cc1cccnc1-n1c(-c2ccccc2)nc2ccccc2c1=O`, the inhibition was -1.3% (inactive).

Regarding `CCC(=O)N1CC(=O)Nc2ccc(F)cc2C1c1ccc(F)cc1` (stereo not given), the inhibition was 1% (inactive).

`COc1ccc(-c2nn(CCC#N)cc2C(=O)Nc2ccccc2)cc1OC`: the inhibition is -8% (inactive).

Turning to `CC(=O)C1C(=O)NC23CCCCC2C1c1ccccc1O3` (stereo not given), the inhibition is 1.8% (inactive).

`Cc1nc2c(=O)n(C)c(=O)nc-2n(C)n1`: the inhibition is 87.9% (active).

With `CC(=O)c1ccc2c(c1)C1C(Cl)C(Sc3ccccc3[N+](=O)[O-])CC1C(C(=O)O)N2` (stereo not given), the inhibition is 51.4% (active).

For the compound `CCCCNC(=O)Nc1ccc(C(O)(C(=O)OCC)C(F)(F)F)cc1` (stereo not given), the inhibition was -8.2% (inactive).

For `c1nc2nc3c(c(N4CCNCC4)n2n1)CCCC3`, the inhibition was -3.9% (inactive).

As to `N=C1c2ccccc2CN1NC(=O)c1ccc(Br)cc1`, the inhibition is -5.9% (inactive).

In the case of `O=c1c2ccccc2nc(/C=C/c2ccccc2)n1-c1ccc(O)cc1`, the inhibition was 3.1% (inactive).

With `COc1ccc(C(=O)N2CCC3(CC2)OCCO3)cc1`, the inhibition was -5% (inactive).

Turning to `CCn1nc(-c2ccccc2)nc2c(=O)n(C)c(=O)nc1-2`, the inhibition is 60.7% (active).

With `CCOC(=O)C(NC(=O)CC)(Nc1ccc(C(O)(C(=O)OCC)C(F)(F)F)cc1C)C(F)(F)F` (stereo not given), the inhibition is -6.6% (inactive).

On to `Cc1cccnc1-n1c(C)nc2ccccc2c1=O`, for which the inhibition was 90.2% (active).

With `CCOC(=O)C(NC(=O)CCl)(Nc1ccc(C(O)(C(=O)OCC)C(F)(F)F)cc1)C(F)(F)F` (stereo not given), the inhibition is 82.4% (active).

On to `CCOc1ccc(-n2c(-c3cccs3)nc3ccccc3c2=O)cc1`, for which the inhibition is 8.8% (inactive).

`COCc1cc(C2SCC(=O)Nc3c2c(=O)[nH]n3C(C)C)ccc1OC` (stereo not given): the inhibition was -11.3% (inactive).

For `COc1ccc(-n2c(/C=C/c3ccc(O)cc3)nc3ccccc3c2=O)cc1`, the inhibition was -7.8% (inactive).

Take `CC(=O)c1ccc2c(c1)C1C(Cl)C(Sc3ccccc3[N+](=O)[O-])CC1C(c1ccccc1)N2` (stereo not given): the inhibition was 6% (inactive).

Consider `S=P(Nn1cnnc1)(c1ccccc1)c1ccccc1`, for which the inhibition was 0.6% (inactive).

Turning to `CCOC(=O)c1c(C)n(CC(O)CN2CCOCC2)c2cc(Br)c(OC)cc12` (stereo not given), the inhibition is -6.1% (inactive).

One may read the inhibition as the drop in the measured response relative to a control, in per cent.
